The supplement of paper PMC10338343
± gives the standard deviation. The full ranking holds about 6,600 sequences; the median of “pre-steady-state target cleavage rate” is about 0.07, and the highest 2% start at about 0.72. This excerpt belongs to a sample that is enriched for the highest values.

System: MIWI (PIWIL1) piRISC loaded with Kctd7 piRNA (30 nt)
Experiment: pre-steady-state target cleavage rate (min^-1); MIWI and MILI are mouse PIWI proteins and EfPiwi is from a freshwater sponge; tags in brackets are library labels; higher = faster piRNA-guided slicing of the target
Conditions: guide: Kctd7 piRNA 5'p-UGUUAAUCUCUCAGAGAAGGUGACAGUGAU; auxiliary factor: 500 nM mouse GTSF1
Summary of the method: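 In this Cleave-'n-Seq assay, uncleaved targets were sequenced and normalised to depth and to weakly complementary targets. They came from a transcribed, DNA-blocked target RNA library […] mixed with 1 nM active affinity-purified piRISC carrying one synthetic guide, with or without 500 nM GTSF1 partner protein, in HEPES–potassium acetate buffer at 33 °C for 0–8 or 0–960 min. After three trials were pooled and k3 was capped at 0.0001 min^-1, the pre-steady-state cleavage rate was obtained from a burst-and-steady-state fit.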
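Also: 1 nM active piRISC with 0.1 nM target library at 33 °C single turnover.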

Sequence | pre-steady-state target cleavage rate
AUCACUGUACCUUCUCUGAGAGAUUAACA | 0.769 ± 0.051
UAGUCUGUCACCUUCUCUGACAGAUUUACA | 0.0113 ± 0.0036
AUGACUGUCACGUUCUCUGAGAGAUUAACA | 0.755 ± 0.054
UUACUGUCACCUUCUCUGAGAGAUUAACA | 0.743 ± 0.041
UUCAGCUGUCACCUUCUCUGAGAGAUUAACA | 0.681 ± 0.037
UAGACUGUCAGCUUCUCUGAGAGAUUAAGA | 0.0909 ± 0.017
UUCACUGUGACCUUCUCUGAGAGAUAAACA | 0.214 ± 0.023
UUCACAGUCACGUUCUCUGAGAGAUUAACA | 0.685 ± 0.027
UAGUGAGUCACCUUCUGUGAGAGAUUUUGA | 0.012 ± 0.0055
AUUCACUGUCACCUUCUCUGAGAGAUUAACA | 0.737 ± 0.036
UUCUACUGUCACCUUCUCUGAGAGAUUAACA | 0.677 ± 0.038
UUCGCUGUCACCUUCUCUGAGAGAUUAACA | 0.626 ± 0.04
UAGACUGUCACACUUCUCUGAGAGAUUAACA | 0.607 ± 0.04
UUCUCUGUCACCUUCUCUGAGAGUUUAACA | 0.517 ± 0.07
UUCACUGUCACCUUCUCUGAGCGAUUAACA | 0.13 ± 0.0091
UAGUGACUCCACCUUCUCUGAGAGAUUAACA | 0.415 ± 0.04
UACCUGUCACCUUCUCUGAGAGAUUAACA | 0.773 ± 0.051
AUCACUGUCUGCUUCUCUGAGAGAUUAACA | 0.74 ± 0.042
UUGACUGUCACCUUCUCUGAGAGAUUAACA | 0.777 ± 0.042
UAGUGACAGUGCUUCACUGAGAGAUUAACA | 0.00805 ± 0.0033
UAGUGACAGCCCUUCUCUGAGAGAUUAACA | 0.184 ± 0.019
UAGUGAGUCACCUUCUCUGAGAGAAUAUCA | 0.124 ± 0.041
UAGUGACAGUCCUUCUCUGAGAGAUUAAACA | 0.0368 ± 0.0052
AACACUGUCACCUUCUCUGAGAGAUUAAGA | 0.189 ± 0.026

Sequence | pre-steady-state target cleavage rate
UACACUGAGACCUUCUCUGAGAGAUUAUGA | 0.0374 ± 0.015
UUGACUGUCACCUUCUCUGAGACAUUAACA | 0.0684 ± 0.0093
UAGUCUGUCACCUUCUCUGAGUGAUUAUCA | 0.015 ± 0.0044
UAGUGACUCUCCUUCUCUGAGAGUUUAACA | 0.035 ± 0.007
AUCACUCACACCUUCUCUGAGAGAUUAACA | 0.587 ± 0.027
UAGUGACUCUACCUUCUCUGAGAGAUUAACA | 0.122 ± 0.014
UAGUGACUCACGUUCUCUGAGAGUUUAACA | 0.0255 ± 0.006
UAGACUGUCACCUUCUCUGAGAGAUUAACCA | 0.648 ± 0.054
UAGUGACUCACCUUCUCUGACAGAUUAACA | 0.393 ± 0.048
AACACUGUCUCCUUCUCUGAGAGAUUAACA | 0.738 ± 0.039
UAGUCUGUCACAUUCUCUGAGAGAUUAACA | 0.607 ± 0.03
AUCACCUGUCACCUUCUCUGAGAGAUUAACA | 0.742 ± 0.05
UAGACUGUCAGCUUCUCUGUGAGAUUAACA | 0.198 ± 0.0095
AUCACUGUACACCUUCUCUGAGAGAUUAACA | 0.8 ± 0.055
UACACUGUCACUUUCUCUGAGAGAUUAACA | 0.725 ± 0.025
UAGAGACUCACCUUCUCUGAGAGAUUAUGA | 0.0764 ± 0.014
AUCACUGUCAGCUUCUCUGAGAGUUUAACA | 0.149 ± 0.018
UACACUGUACACCUUCUCUGAGAGAUUAACA | 0.623 ± 0.03
UACAGUGUCAGCUUCUCUGAGAGAUUAACA | 0.622 ± 0.028
UAGACUGUCACAUUCUCUGAGAGAUUAACA | 0.77 ± 0.051
UACACUCUCACCUUCUCUGUGAGAUUAACA | 0.141 ± 0.014
GUCACUGUCACCUUCUCUGAGAGAUUAACA | 0.763 ± 0.04
UACACUCUCACCUUCACUGAGAGAUUAACA | 0.256 ± 0.02
UACACUGUCACCUUCUCCGAGAGAUUAACA | 0.351 ± 0.051

Sequence | pre-steady-state target cleavage rate
UAGACUGUCACCGUCUCUGAGAGAUUAACA | 0.769 ± 0.037
UAGUGUGUCACCAUCUCUGACAGAUUAACA | 0.222 ± 0.021
UAGUGACAGUCCUUCUCUGAGGGAUUAACA | 0.0348 ± 0.0076
UUGACUGUCACCUACUCUGAGAGAUUAACA | 0.689 ± 0.041
UACUGUGUCACCUUCUCUGAGAGAUUAACA | 0.63 ± 0.027
UAGACUGUCAUCCUUCUCUGAGAGAUUAACA | 0.262 ± 0.023
UAGUGACAGACCUUCUCUGAGAUAUUAACA | 0.0437 ± 0.011
UAGUGAGACACCUACUCUGAGAGAUUAACA | 0.399 ± 0.03
UACACUGUCACCUUCUCAGAGAGAAUAACA | 0.076 ± 0.021
AUCAUCUGUCACCUUCUCUGAGAGAUUAACA | 0.74 ± 0.035
AUCCACUGUCACCUUCUCUGAGAGAUUAACA | 0.712 ± 0.046
UAGUGACAGACCUUCUCUGUGACAUUAACA | 0.00672 ± 0.0033
UACAUCUGUCACCUUCUCUGAGAGAUUAACA | 0.66 ± 0.027
UACAGCUGUCACCUUCUCUGAGAGAUUAACA | 0.749 ± 0.036
UAGUGCGUCACCUUCUCUGAGAGAUUAACA | 0.623 ± 0.04
UAGACUGUCACCCUUCUCUGAGAGAUUAACA | 0.517 ± 0.042
AUCACUGUCACCUUCUCUGACAGAUUAUCA | 0.0262 ± 0.0092
UUCACUGUCACCUUCUCUGAGAGUUUAUGA | 0.71 ± 0.18
UAGUCUGUCACCAUCUCUGAGAGAUUAACA | 0.667 ± 0.038
AUCACUGUCACCUUGUCUGAGAGAUUUACA | 0.799 ± 0.14
UACACUGUCACCUUGUCUGAGAGUUUAACA | 0.442 ± 0.11
UUCACUGUCACCUGCUCUGAGAGAUUAACA | 0.645 ± 0.031
UUCACUGUCACCUUCUCUGAGAGAAAUACA | 0.179 ± 0.038
UUCACUGUGACGUUCUCUGAGAGAUUAACA | 0.59 ± 0.026
